Bioassay records: PubChem BioAssay, University of Kansas High Throughput Screening Laboratory
Pf apPOL inh = Pf-apPOL DNA polymerase inhibition; Recombinant Pf-apPOL, molecular beacon fluorescence, 1.5 h; inhibition, % at 10 µM; 0.25% of 210,000 active; AID 1794808
mHTT CaM bind = mHTT-calmodulin interaction abrogation; P42858; AlphaScreen His-mHTT/GST-CaM binding, luminescence; inhibition, % at 15 µM; 3.6% of 190,000 active
Target sequence (P42858 whole entry, looked up, change not shown): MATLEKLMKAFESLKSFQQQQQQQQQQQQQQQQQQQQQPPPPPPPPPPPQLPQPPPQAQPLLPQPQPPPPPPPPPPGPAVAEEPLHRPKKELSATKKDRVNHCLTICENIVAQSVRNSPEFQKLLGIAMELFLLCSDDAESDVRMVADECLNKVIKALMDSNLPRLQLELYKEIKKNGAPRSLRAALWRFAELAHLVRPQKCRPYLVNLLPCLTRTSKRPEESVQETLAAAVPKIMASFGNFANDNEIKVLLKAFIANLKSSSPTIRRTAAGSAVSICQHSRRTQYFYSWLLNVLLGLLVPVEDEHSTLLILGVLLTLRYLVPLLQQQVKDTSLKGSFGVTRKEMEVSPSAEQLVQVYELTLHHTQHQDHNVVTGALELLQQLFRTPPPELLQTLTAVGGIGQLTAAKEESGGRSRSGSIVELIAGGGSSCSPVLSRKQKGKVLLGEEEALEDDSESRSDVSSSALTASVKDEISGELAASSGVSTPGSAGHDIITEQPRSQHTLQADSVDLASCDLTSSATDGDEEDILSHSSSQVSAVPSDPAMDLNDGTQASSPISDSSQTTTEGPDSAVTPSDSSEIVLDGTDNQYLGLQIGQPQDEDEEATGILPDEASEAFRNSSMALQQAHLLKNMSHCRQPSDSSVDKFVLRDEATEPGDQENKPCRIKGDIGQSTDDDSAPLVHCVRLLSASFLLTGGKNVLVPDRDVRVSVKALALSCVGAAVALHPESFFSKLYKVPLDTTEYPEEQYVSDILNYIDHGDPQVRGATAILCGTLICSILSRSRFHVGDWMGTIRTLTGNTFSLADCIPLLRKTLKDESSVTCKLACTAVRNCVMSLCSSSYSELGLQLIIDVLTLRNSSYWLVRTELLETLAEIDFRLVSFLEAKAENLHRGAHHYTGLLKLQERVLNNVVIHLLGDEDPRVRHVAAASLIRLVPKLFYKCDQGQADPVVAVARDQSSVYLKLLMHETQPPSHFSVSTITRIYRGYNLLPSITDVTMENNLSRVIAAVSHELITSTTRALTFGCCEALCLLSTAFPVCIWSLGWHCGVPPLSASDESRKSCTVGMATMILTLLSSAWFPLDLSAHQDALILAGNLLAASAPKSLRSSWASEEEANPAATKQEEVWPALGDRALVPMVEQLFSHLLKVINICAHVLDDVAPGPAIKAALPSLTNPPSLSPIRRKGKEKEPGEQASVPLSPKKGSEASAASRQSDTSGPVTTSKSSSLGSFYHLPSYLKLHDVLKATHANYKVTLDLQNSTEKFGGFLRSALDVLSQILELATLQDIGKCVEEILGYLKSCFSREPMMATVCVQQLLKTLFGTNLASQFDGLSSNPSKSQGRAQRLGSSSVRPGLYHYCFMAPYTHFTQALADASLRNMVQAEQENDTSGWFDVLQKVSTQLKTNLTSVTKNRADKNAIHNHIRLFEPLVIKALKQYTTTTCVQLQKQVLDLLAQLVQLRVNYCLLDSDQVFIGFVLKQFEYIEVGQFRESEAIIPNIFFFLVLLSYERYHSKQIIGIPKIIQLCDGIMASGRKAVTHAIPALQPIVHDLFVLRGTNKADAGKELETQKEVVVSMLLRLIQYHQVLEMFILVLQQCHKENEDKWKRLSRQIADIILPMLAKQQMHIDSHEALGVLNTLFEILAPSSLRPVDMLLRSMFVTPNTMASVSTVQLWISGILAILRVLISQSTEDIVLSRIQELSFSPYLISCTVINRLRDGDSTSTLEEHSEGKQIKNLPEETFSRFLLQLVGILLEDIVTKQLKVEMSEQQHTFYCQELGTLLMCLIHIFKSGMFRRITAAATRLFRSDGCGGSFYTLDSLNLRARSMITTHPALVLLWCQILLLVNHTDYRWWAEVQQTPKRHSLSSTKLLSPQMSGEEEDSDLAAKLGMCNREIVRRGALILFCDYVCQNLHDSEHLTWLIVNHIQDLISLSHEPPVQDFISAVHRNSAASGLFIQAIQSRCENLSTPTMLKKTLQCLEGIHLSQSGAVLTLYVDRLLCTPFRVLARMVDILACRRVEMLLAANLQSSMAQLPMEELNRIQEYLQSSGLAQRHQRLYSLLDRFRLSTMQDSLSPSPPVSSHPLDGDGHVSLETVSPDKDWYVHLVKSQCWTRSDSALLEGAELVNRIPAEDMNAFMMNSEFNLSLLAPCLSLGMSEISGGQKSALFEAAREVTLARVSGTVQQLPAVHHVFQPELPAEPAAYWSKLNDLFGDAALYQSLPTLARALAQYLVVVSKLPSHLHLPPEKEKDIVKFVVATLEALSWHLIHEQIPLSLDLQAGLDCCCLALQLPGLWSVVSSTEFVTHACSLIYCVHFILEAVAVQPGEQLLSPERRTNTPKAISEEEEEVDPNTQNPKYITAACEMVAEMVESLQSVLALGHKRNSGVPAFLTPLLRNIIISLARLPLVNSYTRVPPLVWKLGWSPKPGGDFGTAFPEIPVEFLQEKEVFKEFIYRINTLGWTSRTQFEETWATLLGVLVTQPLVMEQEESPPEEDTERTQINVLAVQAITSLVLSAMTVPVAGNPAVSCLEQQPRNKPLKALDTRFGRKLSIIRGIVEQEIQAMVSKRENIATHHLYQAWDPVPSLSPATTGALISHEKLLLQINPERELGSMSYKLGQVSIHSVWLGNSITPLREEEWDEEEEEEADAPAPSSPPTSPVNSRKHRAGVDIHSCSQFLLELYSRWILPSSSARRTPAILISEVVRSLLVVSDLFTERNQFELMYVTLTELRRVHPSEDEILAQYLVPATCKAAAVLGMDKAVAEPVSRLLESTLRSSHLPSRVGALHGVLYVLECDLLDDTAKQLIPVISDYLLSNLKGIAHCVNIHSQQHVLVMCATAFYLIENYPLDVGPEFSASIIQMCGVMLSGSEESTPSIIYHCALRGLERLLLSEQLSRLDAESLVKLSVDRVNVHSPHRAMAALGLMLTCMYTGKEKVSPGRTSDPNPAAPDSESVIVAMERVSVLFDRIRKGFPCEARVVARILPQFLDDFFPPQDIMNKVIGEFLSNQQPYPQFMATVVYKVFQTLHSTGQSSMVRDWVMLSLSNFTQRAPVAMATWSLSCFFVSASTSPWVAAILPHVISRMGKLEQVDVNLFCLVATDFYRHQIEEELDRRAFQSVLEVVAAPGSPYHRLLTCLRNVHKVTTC
Numbers stand for hits; i = inactive; nt = not tested or not shown; ! = not confirmed by another sample. A selection: hits, their analogues and other compounds. The true share with any hit is near 3.5%. No stated cut-off is given here; in the data, active means inhibition above about 50%; inactive means the rest.

SMILES	Pf apPOL inh	mHTT CaM bind
CC(=O)Nc1cc(C(=O)NCCN2CCCCC2)c2ccc(C)nc2c1	i	i
O=C(CSc1ccc(-c2ccc(-n3cccn3)cc2)nn1)NCc1ccc2c(c1)OCO2	i	i
O=C(COc1ccc(F)cc1)N1CCCC(c2ccnc(-c3ccccc3)n2)C1 (stereo not drawn)	i	72.8
Oc1ccc(-c2[nH]ncc2-c2ccccc2)c(O)c1O	i	96
COc1cc(NS(=O)(=O)c2ccc3[nH]c4c(c3c2)CCCC4)cc(OC)c1OC	i	83
CC(C)(C)c1ccc(OCC(O)CN)cc1 (stereo not drawn)	i	i
CCOC(=O)C(=O)NCC(c1ccc2c(c1)OCO2)N1CCOCC1 (stereo not drawn)	i	i
CC(=O)NCC(=O)N1CCc2[nH]nc(-c3ccccc3)c2C1	i	i
Cc1c(C)n(CC(O)CNC2CCCCC2)c2ccccc12 (stereo not drawn)	i	i
O=c1[nH]c2ccc(Br)cc2c(-c2ccccc2)c1CN1CCCCC1	i	100.0
O=C(NCc1cnccn1)c1ccnc(N2CCNC(c3ccccc3)C2)c1 (stereo not drawn)	i	70
Cn1nc(C(=O)NCc2ccccc2)c2c1CCN(C(=O)C1CCC1)C2	i	i
OC(CNCCOc1ccccc1)Cn1c2ccccc2c2ccccc21 (stereo not drawn)	nt	85
CCn1c(N2CCC(C(=O)Nc3cc(OC)c(OC)c(OC)c3)CC2)cc(=O)n(C)c1=O	i	62.0
CCOC(=O)N1CCC2(CC1)N=C(c1ccccc1)CC(c1cc(Cl)ccc1O)N2 (stereo not drawn)	i	i
COc1ccc(-c2csc(Nc3ccc(S(N)(=O)=O)cc3)n2)cc1	i	52
CCCC1N=C(c2cccc(OC)c2)CC(c2ccccc2O)N1 (stereo not drawn)	i	i
CCCNc1cc(N2CCC(CCC(=O)Nc3ccc4c(c3)OCO4)CC2)ncn1	i	60.1
CC(NC(=O)c1cc([N+](=O)[O-])cc2c1-c1ccc([N+](=O)[O-])cc1C2=O)c1ccccc1 (stereo not drawn)	i	i
Cc1oc(C2CCN(C(=O)c3ccc(F)cc3)CC2)nc1C(=O)N1CCCC1	i	i
C=CCN1C(=O)/C(=C2/SC(N3CCCCC3)=NC2=O)c2cc(Br)ccc21	i	52
O=C(Nc1ccc(-c2ccccc2)cc1)c1ccccc1Br	i	i
Cc1ccc(NC(=O)Cn2cccc2-c2nnc(C3CC3)o2)c(C)c1	i	i
CCN(CC)S(=O)(=O)c1ccc2oc(C(=O)Nc3ccc(F)c(Cl)c3)c(C)c2c1	i	i
COc1cc(/C=C2\C(C)=C([N+](=O)[O-])CS2(=O)=O)ccc1O	i	87
SMILES	Pf apPOL inh	mHTT CaM bind
Nc1c(S(=O)(=O)O)cc(Br)c2c1C(=O)c1ccccc1C2=O	i	i
COc1ccccc1-c1nc(C2CCN(C(=O)c3cccc(Cl)c3)CC2)no1	i	63
O=C(O)C1CC(=O)N(Cc2ccc(Cl)cc2)C(=Nc2ccc(Cl)cc2)S1 (stereo not drawn)	i	i
CCSC1=NC(=O)/C(=C2\C=Cc3ccccc3N2CC)S1	i	i
O=C1C2C3C=CC(O3)C2C(=O)N1c1cccc(C(F)(F)F)c1 (stereo not drawn)	i	i
N#Cc1cccc(NC(=O)CSc2nc3c(c(=O)[nH]2)CN(Cc2ccccc2)CC3)c1	i	54
CC(=O)N1CCC2(CC1)N=C(c1ccc(C)cc1C)CC(c1cc(Cl)ccc1O)N2 (stereo not drawn)	i	87.8
NC(=O)C1CCN(C2CC(=O)N(c3ccccc3[N+](=O)[O-])C2=O)CC1 (stereo not drawn)	i	i
CC(=O)Nc1cc(C(=O)N2CCN(c3cccc(C)c3)CC2)c2ccc(C)nc2c1	i	68
Cc1nc2n(c(=O)c1C)CCN2Cc1cccnc1	i	i
CSc1ccc(S(=O)(=O)N2CCN(C/C=C/c3ccccc3)CC2)cc1	i	i
COc1ccc(Oc2nc3c(c(=O)n(Cc4ccccc4)c(=O)n3C)n2C)cc1	65.1	i
S=C(NCc1ccc2[nH]c3c(c2c1)CCCC3)NC1CCCCC1	i	i
O=C(Nc1ccc(Br)cc1)C1CCN(c2cc(N3CCCC3)ncn2)CC1	i	i
CNC(=O)c1c(N=Cc2ccccc2O)sc2c1CCCC2	i	61
O=[N+]([O-])c1cccc(N(CC(O)Cn2cnc3ccccc32)S(=O)(=O)c2ccccc2)c1 (stereo not drawn)	i	i
O=C1CC(NCCCN2CCOCC2)C(=O)N1c1ccc(Br)cc1 (stereo not drawn)	i	54
O=C1OCCN1C(=O)[C@H]1[C@H](c2ccc(F)cc2)C(c2cccc(Cl)c2)=NN1c1ccc(Br)cc1	i	94
COc1ccc2nc(C)cc(N)c2c1	i	i
Cc1c(Br)c(C(F)(F)F)nn1CC(=O)NCc1cccs1	i	i
Cc1ccc([C@H]2C[C@@H](n3cc(C4CC4)nn3)[C@H](O)CN2CC2CCCCC2)cc1	i	i
N#C/C(=C\c1cccc(Br)c1)c1nn(CCO)c(N)c1C#N	i	i
Cc1cc(C2CC(C(=O)NCc3cccnc3)CN(C(=O)NC(C)C)C2)ccc1F (stereo not drawn)	i	67
CN(c1nc2ccccn2c(=O)c1/C=C1\SC(=S)N(C2CCS(=O)(=O)C2)C1=O)C1CCCCC1 (stereo not drawn)	nt	i
CCOc1ccc(N2C(=O)CC(NCc3ccco3)C2=O)cc1 (stereo not drawn)	i	i
SMILES	Pf apPOL inh	mHTT CaM bind
O=C(O)Cc1nc(-c2cccnc2)n[nH]1	i	i
CC(=O)N1C(=O)C2(C(C#N)=C(N)Oc3n[nH]c(C)c32)c2ccccc21 (stereo not drawn)	i	i
COc1ccccc1C1=NN(C(=O)CN2CCCCC2C)C(c2ccc(C)cc2)C1 (stereo not drawn)	i	72
Cc1cccc(N2CCN(C(=O)c3ccc(Cl)cc3)CC2)c1C	i	i
CCC(=O)N1CCc2c(c(COCc3ccc(C)cc3)nn2C)C1	i	i
CC1c2cccn2CCN1C(=O)Nc1ccc(F)cc1F (stereo not drawn)	i	i
c1ccc(CNc2ccc3cn[nH]c3c2)cc1	i	81.8
O=C1S/C(=C\c2cc3c(cc2Cl)OCO3)C(=O)N1Cc1ccc(F)cc1	i	i
CN1CCN(CC(O)COc2ccc(C34CC5CC(CC(C5)C3)C4)cc2)CC1 (stereo not drawn)	i	96
Cc1nc(N)sc1-c1csc(Nc2cccc(C(=O)O)c2)n1	i	i
Cc1ccc(N(C(=O)C23CC4CC(CC(C4)C2)C3)C2C=CS(=O)(=O)C2)cc1C (stereo not drawn)	i	i
COc1cccc(C(=O)Nc2ccc(I)cc2Cl)c1	i	i
Oc1ccc(C2=Nn3c(nnc3-c3ccccc3Cl)SC2)cc1O	i	i
Cc1cccc(NC(=O)C2C(c3ccccc3)C2(Cl)Cl)c1C (stereo not drawn)	67	i
CC(C)(C)OC(=O)NCC1CCN(Cc2ccccc2)CC1	i	nt
COc1ccc(C2=NOC(C(=O)NCCc3ccccc3)C2)cc1 (stereo not drawn)	i	i
Cc1ccc(C(=O)N2CCCN(Cc3nc(-c4cccc(F)c4)no3)CC2)c(C)c1	i	i
COc1ccc(NS(=O)(=O)c2ccc3[nH]c4c(c3c2)CCCCC4)cc1	i	57
O=c1[nH]c2ccc(Cl)cc2c(-c2ccccc2)c1[N+](=O)[O-]	i	i
CCNC(=O)c1c(NC(=O)c2ccccc2)sc2c1CCCC2	i	i
O=S1(=O)C=C(Sc2cccc3cccnc23)c2ccccc21	i	68
COc1ccc(O)c(C2=NC3(CCN(C(C)C)CC3)NC(c3ccccc3O)C2)c1 (stereo not drawn)	i	i
O=C(O)CC(N=CC1=C(O)CCCC1=O)C(=O)O (stereo not drawn)	i	i
